In PubChem BioAssay AID1159580 (chemical genetic matrix, 2015):
In all, about 5,500 compounds went through this assay and about 2,000 (36%) were called active. Inconclusive results (about 18%) are left out. Some of the results follow. Values without a mark were called inactive. Rule as the data show it: active = normalized growth mostly below about 0.91 (no sharp cut-off); inconclusive = no clear call, values can overlap the other calls; inactive = mostly above about 0.92.

Assay: chemical genetic growth profiling, strain panel (AID 1159580);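 also: tested at 20 µM; growth read once vehicle control cultures reached saturation at 30 °C; 1 = growth at the plate median or of vehicle wells; lower values mean less growth of the strain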
Conditions: growth OD

Compound: COc1ccc2c(c1)O[C@@H]1COc3cc(OC)c(OC)cc3[C@@H]1C2=O
- normalized growth (S. cerevisiae deletion strains, locus YJR043C, strain POL32, active compounds read low): 0.719 (active)
- normalized growth (S. cerevisiae deletion strains, locus YJR066W, strain TOR1, active compounds read low): 0.92
- normalized growth (S. cerevisiae deletion strains, locus YJR075W, strain HOC1, active compounds read low): 0.776 (active)
- normalized growth (S. cerevisiae deletion strains, locus YKL009W, strain mrt4, active compounds read low): 1.01
- normalized growth (S. cerevisiae deletion strains, locus YKL068W, active compounds read low): 0.984
- normalized growth (S. cerevisiae deletion strains, locus YKL085W, strain MDH1 (second series), active compounds read low): 0.984
- normalized growth (S. cerevisiae deletion strains, locus YKL085W, strain MDH1, active compounds read low): 0.984
- normalized growth (S. cerevisiae deletion strains, locus YKL160W, strain elf1, active compounds read low): 0.428 (active)
- normalized growth (S. cerevisiae deletion strains, locus YKR001C, strain vps1, active compounds read low): 0.912
- normalized growth (S. cerevisiae deletion strains, locus YKR026C, strain gcn3, active compounds read low): 0.992
- normalized growth (S. cerevisiae deletion strains, locus YKR091W, strain srl3, active compounds read low): 0.988
- normalized growth (S. cerevisiae deletion strains, locus YLL001W, strain dnm1, active compounds read low): 0.794 (active)
- normalized growth (S. cerevisiae deletion strains, locus YLL026W, active compounds read low): 0.557 (active)
- normalized growth (S. cerevisiae deletion strains, locus YLL041C, strain sdh2, active compounds read low): 0.674 (active)
- normalized growth (S. cerevisiae deletion strains, locus YLR027C, strain aat2, active compounds read low): 0.445 (active)
- normalized growth (S. cerevisiae deletion strains, locus YLR039C, strain RIC1, active compounds read low): 0.914
- normalized growth (S. cerevisiae deletion strains, locus YLR058C, strain SHM2, active compounds read low): 0.9
- normalized growth (S. cerevisiae deletion strains, locus YLR102C, strain apc9, active compounds read low): 0.696 (active)
- normalized growth (S. cerevisiae deletion strains, locus YLR113W, strain HOG1, active compounds read low): 0.983
- normalized growth (S. cerevisiae deletion strains, locus YLR221C, strain rsa3, active compounds read low): 0.377 (active)
- normalized growth (S. cerevisiae deletion strains, locus YLR258W, strain gsy2, active compounds read low): 0.705 (active)
- normalized growth (S. cerevisiae deletion strains, locus YLR262C, strain YPT6 (second series), active compounds read low): 0.994
- normalized growth (S. cerevisiae deletion strains, locus YLR262C, strain YPT6, active compounds read low): 0.928
- normalized growth (S. cerevisiae deletion strains, locus YLR268W, strain sec22, active compounds read low): 0.739 (active)
- normalized growth (S. cerevisiae deletion strains, locus YLR320W, strain mms22, active compounds read low): 0.228 (active)
- normalized growth (S. cerevisiae deletion strains, locus YLR342W, strain FKS1, active compounds read low): 0.665 (active)
- normalized growth (S. cerevisiae deletion strains, locus YLR357W, strain rsc2, active compounds read low): 0.932
- normalized growth (S. cerevisiae deletion strains, locus YLR370C, strain arc18, active compounds read low): 0.984
- normalized growth (S. cerevisiae deletion strains, locus YLR371W, strain rom2, active compounds read low): 0.854 (active)
- normalized growth (S. cerevisiae deletion strains, locus YLR384C, strain iki3, active compounds read low): 1.01
- normalized growth (S. cerevisiae deletion strains, locus YLR418C, strain cdc73, active compounds read low): 0.546 (active)
- normalized growth (S. cerevisiae deletion strains, locus YML016C, strain PPZ1, active compounds read low): 0.84 (active)
- normalized growth (S. cerevisiae deletion strains, locus YML032C, strain rad52, active compounds read low): 0.521 (active)
- normalized growth (S. cerevisiae deletion strains, locus YML120C, strain ndi1, active compounds read low): 0.59 (active)
- normalized growth (S. cerevisiae deletion strains, locus YML124C, strain tub3, active compounds read low): 0.874 (active)
- normalized growth (S. cerevisiae deletion strains, locus YMR058W, strain fet3, active compounds read low): 0.537 (active)
- normalized growth (S. cerevisiae deletion strains, locus YMR078C, strain ctf18, active compounds read low): 0.373 (active)
- normalized growth (S. cerevisiae deletion strains, locus YMR125W, strain sto1, active compounds read low): 0.612 (active)
- normalized growth (S. cerevisiae deletion strains, locus YMR129W, active compounds read low): 0.908 (active)
- normalized growth (S. cerevisiae deletion strains, locus YMR205C, strain PFK2, active compounds read low): 0.23 (active)
- normalized growth (S. cerevisiae deletion strains, locus YMR223W, strain ubp8, active compounds read low): 0.78 (active)
- normalized growth (S. cerevisiae deletion strains, locus YMR231W, strain pep5, active compounds read low): 0.991
- normalized growth (S. cerevisiae deletion strains, locus YMR263W, strain SAP30, active compounds read low): 0.922
- normalized growth (S. cerevisiae deletion strains, locus YMR307W, strain GAS1, active compounds read low): 0.909
- normalized growth (S. cerevisiae deletion strains, locus YNL067W, strain RPL9B, active compounds read low): 0.858 (active)
- normalized growth (S. cerevisiae deletion strains, locus YNL071W, strain lat1, active compounds read low): 0.246 (active)
- normalized growth (S. cerevisiae deletion strains, locus YNL153C, strain GIM3, active compounds read low): 0.597 (active)
- normalized growth (S. cerevisiae deletion strains, locus YNL183C, strain NPR1, active compounds read low): 0.927
- normalized growth (S. cerevisiae deletion strains, locus YNL209W, strain ssb2, active compounds read low): 1.01
- normalized growth (S. cerevisiae deletion strains, locus YNL233W, strain BNI4, active compounds read low): 0.427 (active)
- normalized growth (S. cerevisiae deletion strains, locus YNL248C, strain rpa49, active compounds read low): 0.814 (active)
- normalized growth (S. cerevisiae deletion strains, locus YNL250W, strain rad50, active compounds read low): 0.936
- normalized growth (S. cerevisiae deletion strains, locus YNL271C, strain bni1, active compounds read low): 0.963
- normalized growth (S. cerevisiae deletion strains, locus YNL298W, strain CLA4, active compounds read low): 0.97
- normalized growth (S. cerevisiae deletion strains, locus YNL307C, strain MCK1, active compounds read low): 0.183 (active)
- normalized growth (S. cerevisiae deletion strains, locus YNL322C, strain KRE1 (second series), active compounds read low): 0.761 (active)
- normalized growth (S. cerevisiae deletion strains, locus YNR049C, strain mso1, active compounds read low): 0.951
- normalized growth (S. cerevisiae deletion strains, locus YNR052C, strain pop2, active compounds read low): 0.948
- normalized growth (S. cerevisiae deletion strains, locus YOL012C, strain htz1): 0.241
- normalized growth (S. cerevisiae deletion strains, locus YOL147C, strain pex11, active compounds read low): 0.25 (active)
- normalized growth (S. cerevisiae deletion strains, locus YOR001W, strain rrp6, active compounds read low): 0.689 (active)
- normalized growth (S. cerevisiae deletion strains, locus YOR061W, strain CKA2, active compounds read low): 0.967
- normalized growth (S. cerevisiae deletion strains, locus YOR069W, strain VPS5, active compounds read low): 0.905 (active)
- normalized growth (S. cerevisiae deletion strains, locus YOR070C, strain gyp1, active compounds read low): 0.528 (active)
- normalized growth (S. cerevisiae deletion strains, locus YOR080W, strain dia2, active compounds read low): 0.839 (active)
- normalized growth (S. cerevisiae deletion strains, locus YOR083W, strain WHI5, active compounds read low): 0.916
- normalized growth (S. cerevisiae deletion strains, locus YOR106W, strain vam3, active compounds read low): 0.871
- normalized growth (S. cerevisiae deletion strains, locus YOR136W, strain idh2, active compounds read low): 0.767 (active)
- normalized growth (S. cerevisiae deletion strains, locus YOR144C, strain elg1, active compounds read low): 0.573 (active)
- normalized growth (S. cerevisiae deletion strains, locus YOR184W, strain ser1, active compounds read low): 0.896
- normalized growth (S. cerevisiae deletion strains, locus YOR231W, strain MKK1, active compounds read low): 0.977
- normalized growth (S. cerevisiae deletion strains, locus YOR265W, strain rbl2, active compounds read low): 0.797 (active)
- normalized growth (S. cerevisiae deletion strains, locus YOR270C, strain vph1, active compounds read low): 0.593 (active)
- normalized growth (S. cerevisiae deletion strains, locus YOR290C, strain snf2, active compounds read low): 0.315 (active)
- normalized growth (S. cerevisiae deletion strains, locus YOR316C, strain cot1, active compounds read low): 0.771 (active)
- normalized growth (S. cerevisiae deletion strains, locus YPL051W, strain arl3, active compounds read low): 0.803 (active)
- normalized growth (S. cerevisiae deletion strains, locus YPL055C, strain LGE1, active compounds read low): 0.775
- normalized growth (S. cerevisiae deletion strains, locus YPL078C, strain atp4, active compounds read low): 0.635 (active)
- normalized growth (S. cerevisiae deletion strains, locus YPL106C, strain sse1, active compounds read low): 1.04
- normalized growth (S. cerevisiae deletion strains, locus YPL240C, strain hsp82, active compounds read low): 0.714 (active)
- normalized growth (S. cerevisiae deletion strains, locus YPL256C, strain CLN2, active compounds read low): 1.01
- normalized growth (S. cerevisiae deletion strains, locus YPR119W, strain clb2, active compounds read low): 0.731 (active)
- normalized growth (S. cerevisiae deletion strains, locus YPR141C, strain kar3, active compounds read low): 0.959
- normalized growth (S. cerevisiae deletion strains, locus YPR163C, strain tif3, active compounds read low): 0.438 (active)
- normalized growth (S. cerevisiae deletion strains, locus YPR167C, strain met16, active compounds read low): 0.886 (active)
- normalized growth (S. cerevisiae deletion strains, strain wtn01, active compounds read low): 0.686 (active)
- normalized growth (S. cerevisiae strains, strain wild type, active compounds read low): 0.753 (active)
